Experimental data: PubChem BioAssay AID1159580 (chemical genetic matrix, 2015)
The campaign covered roughly 5,500 compounds. About 2,000 (36%) were called active. Inconclusive results (about 18%) are left out. Cut-off read from the data, not from the text of the source: active = normalized growth mostly below about 0.91 (no sharp cut-off); inconclusive = no clear call, values can overlap the other calls; inactive = mostly above about 0.92. Some of the results follow.

Experiment: chemical genetic growth profiling, strain panel (AID 1159580);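 note: tested at 20 µM; growth read once vehicle control cultures reached saturation at 30 °C; 1 = growth at the plate median or of vehicle wells; lower values mean less growth of the strain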
Settings: S. cerevisiae deletion strains, growth OD
[1] = locus YAL040C, strain CLN3, hits give low values
[2] = locus YCL061C, strain MRC1 (second series), hits give low values
[3] = locus YDR363W, strain ESC2, hits give low values
[4] = locus YER002W, strain NOP16, hits give low values
[5] = locus YGR229C, strain SMI1, hits give low values
[6] = locus YNL153C, strain GIM3, hits give low values
[7] = locus YNL175C, strain NOP13, hits give low values
[8] = locus YNL197C, strain WHI3, hits give low values
[9] = locus YNL224C, strain SQS1, hits give low values
[10] = locus YOR083W, strain WHI5 (second series), hits give low values

Measured: normalized growth

CC(=O)NC(CS)C(=O)O (stereo unspecified)
inactive: [1] 0.975 | [2] 0.993 | [3] 1.03 | [4] 0.994 | [5] 1.02 | locus YMR263W, strain SAP30, hits give low values 0.988 | [6] 0.979 | [7] 0.974 | [8] 0.988 | [9] 0.983 | [10] 0.996

COC(=O)C(N)Cc1ccc(Cl)cc1 (stereo unspecified)
inactive: [1] 0.998 | [2] 0.993 | [3] 0.976 | [4] 0.988 | [5] 0.99 | [6] 1.01 | [7] 0.965 | [8] 0.965 | [9] 0.984 | [10] 0.91
